Shown are actives, neighbours in structure and some others; about 17% of the full set was active somewhere.
HepG2 tox = qHTS for Inhibitors of TGF-b: Cytotox Counterscreen; HepG2 CAGA-GFP viability, ATP luminescence, 18 h; Potency, µM (highest dose often 46.1 µM), for the others: at the top dose activity change, negative = cytotoxicity, usual class: cytotoxic; AID 588856, 2011; actives 0.76% (n = 410,000)
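HepG2 CAGA-GFP cells (1000/well, DMEM with 1% FBS) received compound, then TGF-beta at 500 pg/mL final, and were incubated 18 hours at 37 degrees C. Viability was read by CellTiter-Glo luminescence. Media-only wells were set as complete cell-killing and DMSO as no toxicity.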
DT40 TDP1 CPT = qHTS for Inhibitors of human tyrosyl-DNA phosphodiesterase 1 (TDP1): qHTS in cells in presence of CPT | actives 12% (n = 420,000) | chicken DT40 Tdp1-/-;hTDP1 cells + 20 nM CPT, ATP luminescence, 48 h | Potency, µM (series often up to 46.2 µM), without a hit: at the top dose activity change, negative = growth inhibition, most hits filed as inhibitors | AID 686979, 2013; note: % is set by controls: 0 for no effect and ±100 for the full control effect; nearly all actives have a fitted effect of over 55% in size
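Chicken DT40 Tdp1-/- cells complemented with human TDP1, 400 cells/well, exposed to compounds plus 20 nM camptothecin for at least 48 h at 37 C; viability read as ATP content by CellTiter-Glo luminescence.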
TGFb inhibitor = qHTS for Inhibitors of TGF-b. HepG2 CAGA-GFP TGF-b/SMAD3 reporter, GFP fluorescence, 18 h; TGF-beta stimulated, 500 pg/mL final. Potency, µM (top dose mostly 46.1 µM), inactives show at the top dose activity, negative = inhibition, actives largely listed as inhibitors. actives 1.2% (n = 410,000); note: % is set by controls: 0 for no effect and ±100 for the full control effect; nearly all actives have a fitted effect of over 65% in size
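HEPG2 CAGA-GFP, 1000 cells/well; 2 h settle, 37 C; cpd via pin tool; TGF-b 500 pg/mL final; 18 h, 37 C; GFP imaging ex488/em500-530; %Activity normalised to -TGF-b and +DMSO controls; CRC fit, curve class.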
DT40 TDP1 no CPT = qHTS for Inhibitors of human tyrosyl-DNA phosphodiesterase 1 (TDP1): qHTS in cells in absence of CPT; DT40 Tdp1-/- hTDP1 cells, no CPT, ATP luminescence, 48 h; AID 686978, 2013; actives 15% (n = 420,000); Potency, µM (top dose mostly 46.2 µM), inactives show at the highest dose activity change, negative = growth inhibition, usual class: inhibitors; note: % is set by controls: 0 for no effect and ±100 for the full control effect; nearly all actives have a fitted effect of over 55% in size
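Growth kinetics read by CellTiter-Glo luminescence after ≥48 hr at 37 °C. Cells: DT40 Tdp1-/- stably carrying human TDP1, 400 per well, compound exposure in the absence of CPT (DMSO vehicle).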
ATXN2 expr inh = Primary qHTS for Inhibitors of ATXN expression. actives 0.72% (n = 360,000). Potency, µM (titrated, usually from 57 µM), inactives show top-dose activity change, negative = inhibition, actives largely listed as inhibitors. AID 1745845, 2022. HEK-293 ATXN2-luciferase reporter, luminescence, 24 h; note: % is set by controls: 0 for no effect and ±100 for the full control effect; nearly all actives have a fitted effect of over 55% in size
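ATXN2-luciferase reporter cells (luciferase flanked by upstream and downstream ATXN2 gene portions) were treated 24 h at 37 °C with compounds at up to 57 uM. SteadyGlo luminescence gave expression; GF-AFC fluorescence gave viability.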
ATXN viability = Viability Counterscreen for Primary qHTS for Inhibitors of ATXN expression; S2 cells (HEK-293 line with an ATXN2-luciferase reporter) viability, CellTiter-Fluor protease fluorescence, 24 h; Potency, µM (top dose mostly 56.7 µM), actives largely listed as cytotoxic; actives 0.49% (n = 400,000); AID 651635, 2014; note: nearly all actives have a fitted effect of over 40% in size
* marks the source's active call; other numbers are inactive results; i = inactive; ? = inconclusive; · = not tested or not shown; ! = repeats disagree; [ ] = remark or other dose. Calls come from the whole dose curve; as a rule, active = well fitted curve in the direction sought with a large enough effect; inconclusive = small, poorly fitted or top-dose-only effect, or another doubt; inactive = no such curve, though single readings can be large; an effect the other way counts as inactive or inconclusive. Potency is the fitted concentration of half-maximal effect.

SMILES	HepG2 tox	DT40 TDP1 CPT	TGFb inhibitor	DT40 TDP1 no CPT	ATXN2 expr inh	ATXN viability
Cc1cccc(CN2C(=O)CN=C(c3ccccc3)c3ccccc32)c1	-1%	5.8µM*	-23%	5.8µM*	·	·
C[C@]12CCC3C(CC[C@H]4C[C@@H](O)CC[C@]34C)C1CC[C@@H]2OC(=O)[C@H](N)CCCCN (some centres not stated)	-7%	?	-2%	?	?	?
CC(C)N(C(=O)CCl)c1ccccc1	-12%	6.5µM*	11%	8.2µM*	-22%	?
CN(C)Cc1c[nH]c2ccccc12	-18%	12µM*	-21%	13µM*!	-13%	i
O=c1[nH]c2ccccc2n1C1CCN(C(c2nnnn2Cc2ccccc2)C2CC2)CC1 (configuration not stated)	0%	16µM*	-40%	21µM*	?	?
c1csc(CN2CCC3(CCNCC3)CC2)n1	·	6%	·	10%	·	·
C[C@@H](Cc1cccc(C(F)(F)F)c1)NCCCc1ccccc1	·	13µM*	·	13µM*	·	·
C=CCC1([C@H](C)CCC)C(=O)NC(=O)NC1=O	·	-20%[92.5 µM]	·	-26%[92.5 µM]	9%[116 µM]	i
C[C@]12CCC3C(CC[C@@H]4[C@H]5O[C@H]5CC[C@]34C)C1CC[C@@H]2O (some centres not stated)	-2%	-22%	-30%	-26%	-6%	i
CN1C2CCC1CC(OC(=O)c1cc(Cl)cc(Cl)c1)C2 (configuration not stated)	-35%	15µM*	-2%	?	-6%	i
COCCOc1ccc(C(F)(F)F)cc1NC(=O)CN1C(=O)NC2(CCCc3ccccc32)C1=O (configuration not stated)	-5%	?	0%	26µM*	?	i
COc1ccc(NP(=O)(Nc2ccc(OC)cc2)Oc2ccccc2)cc1	1%	-22%	6%	-30%	3%	i
O=c1[nH]c2ccccc2n1C1CCN(C(CCc2ccccc2)c2nnnn2Cc2ccccc2)CC1 (configuration not stated)	-91%	2.3µM*	?	2.6µM*	8.9µM*	8.9µM*
O=C1NC(=O)C(=Cc2c(Cl)cccc2Cl)C(=O)N1	-32%	12µM*	?	13µM*	-15%	i
CCOC(=O)c1ccccc1NC(=O)c1c(O)[nH]c(=O)[nH]c1=O	-18%	0%	-3%	-14%	-8%	i
Cc1cc([P+](=O)O)c(C)n1-c1ccc(Br)cc1	-18%	-11%	-1%	0%	-2%	i
COc1ccc(C(=O)C2CCCN(C3CSCCSC3)C2)c(OC)c1 (configuration not stated)	-1%	?	12%	23µM*	11%	i
CCOP(=O)(C#CC(C)(C)C)C1(O)CCCCC1 (configuration not stated)	11%	1%	27%	-14%	1%	i
C[C@]12CCC(=O)C=C1CCc1ccc(O)cc12	·	-5%	·	-19%	·	·
COC(=O)C1=C(c2ccc(-c3ccccc3)c(F)c2)C[C@@H]2CC[C@H]1N2C(=O)N1CCCC1	-28%	1.6µM*	?	1.2µM*	?	?
c1ccc(CN2CCC3(CCc4ccccc43)CC2)cc1	·	24µM*	·	?	·	·
CN(C)C(Cc1ccccc1)C(=O)c1c[nH]c2ccccc12 (configuration not stated)	0%	?	13%	?	-1%	i
COC(=O)C1=C(c2ccc(-c3ccccc3)c(F)c2)C[C@@H]2CC[C@H]1N2C(=O)N1CCCCC1	-5%	2.3µM*	?	1.3µM*	?	?
COc1ccc(CCNC(=O)C(=O)NCC2OCCN2S(=O)(=O)c2ccc(Cl)cc2)cc1 (configuration not stated)	-14%	?	-11%	?	1%	i
Cc1ccc(-n2ncc(C(=O)N3CCN(c4ccc(Cl)cc4)CC3)c2C2CCN(C(=O)OC(C)(C)C)CC2)c(C)c1	-14%	?	-8%	12µM*	-9%	i
SMILES	HepG2 tox	DT40 TDP1 CPT	TGFb inhibitor	DT40 TDP1 no CPT	ATXN2 expr inh	ATXN viability
C[C@]12CC[C@H]3[C@@H](CCC4=CC(=O)CC[C@@H]43)[C@@H]1CC[C@@H]2OC(=O)CCc1ccccc1	·	13%	·	-17%	-4%	i
COc1ccc(NC(=O)CSc2nc(-c3cccs3)cc(C(F)(F)F)n2)cc1Cl	3%	16µM*	-4%	23µM*	-14%	i
O=C1NC(c2cc3ccccc3nc2Cl)Nc2ccccc21 (configuration not stated)	12%	6%	-9%	?	3%	i
Cc1cc(N2CCCCC2)nc2ccc(NC(=O)/C=C/c3ccc(OC(C)C)cc3)cc12	-23%	9.2µM*	?	7.3µM*	-10%	i
O=C1C2CCCC1C(N1CCCC1)CC2 (configuration not stated)	-6%	45%	-3%	-6%	-4%	i
CCn1c(O)c(C=Nc2ccc(S(N)(=O)=O)cc2)c(=O)n(CC)c1=S	-7%	?	-15%	?	-20%	i
Clc1ccc2c(N3CCNCC3)ccnc2c1	-1%	10%	2%	-25%	-10%	i
CN1CC=C(/C=C/c2ccc(-c3ccccc3)cc2)CC1	11µM*	15µM*	?	12µM*	·	?

Compound activity: PubChem BioAssay, National Center for Advancing Translational Sciences (NCATS)
